Assay outcomes from PubChem BioAssay.
Compounds with a hit are over-represented: about 2.2% of the library has one in this group of screens.
PLC-beta3 inh – PLC-beta3 (human) inhibition, primary screen; Purified PLC-beta3, fluorogenic substrate, fluorescence; Q01970; 370,000 compounds, 0.18% hits; inhibition, % at 12.2 µM; AID 720704; in the data active = inhibition above about 11%;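 also: 0% = median of compound wells on plate and 100% = full blocker control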
PLCg1 inh – blocks human PLC-gamma1 enzyme activity; purified PLC-gamma1, fluorogenic substrate, fluorescence; inhibition, % at 12.2 µM; P19174; 370,000 compounds, 0.84% hits; AID 720700; in the data active = inhibition above about 9.5%
Rce1 inh – inhibitors of yeast Ras-converting enzyme. Q03530. 290,000 compounds, 0.27% hits. yeast membranes, quenched prenylated peptide cleavage fluorescence. calls only;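 active = fall in fluorescence gain of 50% or more versus controls, with final raw signal at or below 3038400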;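 also: plate controls were neutral control wells for no effect and wells lacking membranes for full effect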
Target sequence (Q03530 whole entry, looked up): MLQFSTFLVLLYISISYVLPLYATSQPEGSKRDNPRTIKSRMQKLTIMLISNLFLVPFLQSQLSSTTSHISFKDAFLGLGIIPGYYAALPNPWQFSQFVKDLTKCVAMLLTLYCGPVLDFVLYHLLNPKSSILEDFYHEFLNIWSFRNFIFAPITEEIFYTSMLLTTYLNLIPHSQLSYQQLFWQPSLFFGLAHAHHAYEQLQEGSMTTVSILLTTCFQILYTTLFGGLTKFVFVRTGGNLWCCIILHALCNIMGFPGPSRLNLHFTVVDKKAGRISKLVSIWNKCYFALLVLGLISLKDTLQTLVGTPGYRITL
PfM18AAP inh-1 – blocks P. falciparum M18 aspartyl aminopeptidase; recombinant PfM18AAP, H-Glu-NHMec fluorogenic cleavage; inhibition, % at 7.35 µM; 290,000 compounds, 1.2% hits; AID 1822;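 active = inhibition above the campaign mean inhibition over all tested compounds plus 3 SD, cut at about 28% in these data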;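 also: 0% = plate median of test compound wells and 100% = 2 mM ZnCl2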
NPR2 activator – GC-B (human) receptor activation; P20594; HEK293-GC-B cells, CNP EC30, cGMP TR-FRET; 0% at EC30 CNP, 100% saturating CNP; activation, % at 10 µM; 370,000 compounds, 0.11% hits; AID 1920062;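 active = activation at 10 µM reaching about 35% in either raw or pattern-adjusted values, limit read from the data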
GC-A act – GC-A (human) enzyme activation. P16066. 370,000 compounds, 0.14% hits. activation, % at 10 µM. HEK293 GC-A cells, cGMP TR-FRET, EC30 ANP; 0% at EC30 ANP, 100% saturating ANP; in the data active = activation above about 40%
PfM18AAP inh-2 – confirmation of Plasmodium falciparum M18 aspartyl aminopeptidase inhibitors; shares compounds with PfM18AAP inh-1; recombinant PfM18AAP, H-Glu-NHMec fluorogenic cleavage; inhibition, % at 7.35 µM; 2,400 compounds, 28% hits; AID 2170;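 active = mean inhibition over replicate wells above the hit cutoff set for the earlier primary screen, cut at about 29% in these data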;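 also: 0% = median of test compound wells and 100% = 2 mM ZnCl2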
CTSL1 counter – counter-screen for PFM18AAP inhibitors: confirmation of human cathepsin L inhibitors; AID 2178; 2,400 tested, under 10 active; shares compounds with PfM18AAP inh-1; purified cathepsin L1, Z-Leu-Arg-MCA fluorescence; inhibition, % at 5.96 µM;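 active = average inhibition across replicates above the hit cutoff set in the earlier primary screen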;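 also: 0% = median of test compound wells and 100% = Z-Phe-Ala-diazomethylketone 1 µM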
Target sequence (P07711 whole entry, looked up): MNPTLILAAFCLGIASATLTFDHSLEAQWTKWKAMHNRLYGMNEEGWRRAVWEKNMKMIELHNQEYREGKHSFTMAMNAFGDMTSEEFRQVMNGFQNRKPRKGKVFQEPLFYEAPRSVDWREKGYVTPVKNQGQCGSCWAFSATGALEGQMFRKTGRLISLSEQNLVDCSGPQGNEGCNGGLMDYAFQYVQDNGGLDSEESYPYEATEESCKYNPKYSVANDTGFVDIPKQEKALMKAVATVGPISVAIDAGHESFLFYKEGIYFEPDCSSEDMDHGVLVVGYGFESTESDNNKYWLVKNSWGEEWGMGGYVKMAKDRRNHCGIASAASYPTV
Numbers without * were called inactive; i = inactive; · = no result shown.

SMILES | PLC-beta3 inh | PLCg1 inh | Rce1 inh | PfM18AAP inh-1 | NPR2 activator | GC-A act | PfM18AAP inh-2 | CTSL1 counter
CCCCCCSc1cc(-c2nc3ccc(Cl)cn3c2NC2CCCCC2)ccc1OC | -21 | -9 | i | · | 7 | 11 | · | ·
Nc1ccn([C@@H]2O[C@H](C(=O)N[C@H](Cc3ccccc3)C(=O)N3CCN(CCO)CC3)[C@@H](O)[C@H]2O)c(=O)n1 | -1 | -1 | · | · | 6 | 0 | · | ·
COC(=O)C1=C(C)N(C)C(=NCc2cccc(C(F)(F)F)c2)NC1c1ccc(F)cc1 (stereo not given) | -2 | 2 | · | · | -4 | -8 | · | ·
CCOC(=O)[C@@]12CN(C(=O)OC(C)(C)C)CC=C1N(Cc1ccc(OC)cc1)C(=O)[C@H]2CC(=O)N1CCN(C(=O)C2CC2)CC1 | 9 | 5 | · | · | -5 | 3 | · | ·
CC(C)Nc1nc(NC(C)C)nc(N(C)N)n1 | -1 | 1 | i | 48* | 4 | 5 | 40* | -5
O=C(Nn1cnnc1)C(c1ccccc1)c1ccccc1 | 4 | 4 | i | 43* | 1 | 0 | 21 | -9
CC1(C)Cc2c(sc3ncn(N)c(=N)c23)CO1 | -2 | -3 | i | 3 | 4 | 0 | · | ·
O=C(O)c1ccc(O)cc1O | -2 | 1 | · | · | -12 | 1 | · | ·
CC(=O)C1=C(c2ccccc2)NC(=O)NC1c1ccc(O)c(O)c1 (stereo not given) | 0 | 3 | i | 77* | 1 | 2 | 71* | -6
O=C(Nn1cnnc1)C(Sc1ccccc1)c1ccccc1 (stereo not given) | 1 | 2 | i | 48* | 0 | 1 | 34* | -2
Oc1ccc(C(=S)N2CCN(Cc3ccccc3)CC2)cc1 | -7 | 0 | i | 54* | 1 | 3 | -18 | 1
CC1(C)C2([N+](=O)[O-])CN3CC1([N+](=O)[O-])CN(C2)C3c1ccc(O)c(O)c1 (stereo not given) | -9 | -3 | i | 77* | -3 | 2 | 84* | 4
COc1cccc(NC(=O)c2sc3nc(N4CCOCC4)c4c(c3c2N)CCCC4)c1 | -121 | -84 | i | 50* | 11 | 19 | 2 | -18
Cc1ccc(C)c(NC(=O)Nn2cnnc2)c1 | -7 | 4 | i | 60* | 2 | 5 | 41* | -3
CC(=O)c1ccc(NC(=O)c2sc3nc(N4CCOCC4)c4c(c3c2N)CCCC4)cc1 | -26 | -15 | i | 43* | 17 | 27 | 4 | 4
CCN(CC)c1cccc(OC2=NS(=O)(=O)c3ccccc32)c1 | -20 | -14 | i | 36* | 0 | -3 | 2 | 1
COc1ccc(-c2nc3ccccc3c(=O)n2NC(=S)N(C)C)cc1 | -3 | 3 | i | 36* | 2 | 5 | 33* | 2
O=C1CSC(=S)N1/N=C/c1ccc2c(c1)OCCO2 | -21 | -6 | i | 34* | 0 | 2 | -9 | 0
Cc1cc(C)c(S(=O)(=O)Nc2ccc(O)c(Sc3ncn[nH]3)c2)c(C)c1 | -1 | 0 | i | 49* | -1 | 5 | 14 | 0
Oc1ccc(/C=N/N(c2ccccc2)c2ccccc2)cc1O | -64 | -41 | i | 67* | -8 | -5 | 42* | -8
COc1ccc(S[C@]2(C(=O)N3CCOCC3)CC(=O)N(P(=O)(OC)OC)[C@@H]2c2ccc(OC)cc2)cc1 | -1 | 0 | · | · | 4 | 2 | · | ·
CCCC(O)(c1ccc(Cl)cc1)C(CN1CCOCC1)c1ccc(Cl)cc1 (stereo not given) | -1 | 2 | i | 2 | -14 | -55 | · | ·
N/C(=N\C(=O)OCc1ccccc1)N(CC#CC1=CCCCC1)CC1CC1 | -1 | -1 | · | · | 7 | -2 | · | ·
CCCCCn1cnc2c(=S)nc(N)[nH]c21 | -3 | 7 | i | 41* | 81* | 75* | -19 | 5
CC(C)(C)OC(=O)NCc1ccccc1/C=C/S(=O)(=O)NC1CCCC1 | -2 | 1 | · | · | -8 | -1 | · | ·
SMILES | PLC-beta3 inh | PLCg1 inh | Rce1 inh | PfM18AAP inh-1 | NPR2 activator | GC-A act | PfM18AAP inh-2 | CTSL1 counter
O=C(O)CCCC(=O)Nc1ccccc1SCCS(=O)(=O)c1ccc(Cl)cc1 | -5 | -2 | i | 35* | -5 | 1 | -21 | 1
COCCCn1cc(CN2CC=CS2(=O)=O)nn1 | -1 | 3 | · | · | -3 | 5 | · | ·
CCC(=O)Nc1cccc2c1C(=O)N(C)C2=O | -75 | -55 | i | 6 | 0 | -2 | · | ·
COC(=O)C1=C(C)N(C)C(=NCc2ccc(OC)cc2)NC1c1ccccc1 (stereo not given) | 4 | 1 | · | · | 4 | -3 | · | ·
CC(C)c1ccc(S(=O)(=O)N2CCN(CC(=O)c3ccc(O)c(O)c3)CC2)cc1 | -7 | 0 | i | 67* | 2 | -2 | 36* | 7
O=C(NNc1cccc([N+](=O)[O-])c1)/C(=C\c1cccnc1)NC(=O)c1ccccc1 | -4 | 4 | i | 46* | 5 | 2 | 10 | 1
COc1ccc(C2C3=C(CC(c4ccco4)CC3=O)Nc3ccccc3N2C(C)=O)cc1 (stereo not given) | -87 | -76 | i | -7 | -10 | -5 | · | ·
CC(=O)C1=C(O)C(=O)N(c2ccc(S(N)(=O)=O)cc2)C1c1cccc([N+](=O)[O-])c1 (stereo not given) | -9 | 1 | i | 4 | -3 | 4 | · | ·
O=C(Nc1nc(-c2ccccn2)cs1)Nc1ccc(F)cc1F | -11 | -2 | i | 48* | 6 | 14 | 0 | 2
NC(=O)NC(=O)C(Nc1ccc(N2CCCCC2)cc1)c1ccccc1 (stereo not given) | -83 | -51 | i | 41* | -10 | -1 | -35 | -5
CC(C)NC(=O)N[C@@H]1C[C@@H]2O[C@H](CO)CC[C@@H]2O[C@@H]1CCc1ccc(-c2ccccc2F)cc1 | -1 | 2 | · | · | 6 | 15 | · | ·
C[C@]12Cc3ccccc3C1CC1=N[C@@H](c3ccc(C(F)(F)F)cc3)O[C@@]13C[C@@H]2C(=O)N3C1CCN(Cc2ccccc2)CC1 (stereo not given in full) | -6 | 1 | · | · | 11 | 0 | · | ·
Cc1cc(NO)nc(-c2ccc(Br)cc2)n1 | 5 | -2 | i | 56* | 1 | 5 | 32* | 1
Cc1ccc(C(=O)Nn2c(O)c(C=C3N=c4ccccc4=N3)sc2=S)cc1 | -160 | -106 | i | 55* | -3 | 2 | -31 | 1
CN1c2ccccc2C(C)(C)[C@]12C=Cc1cc(O)ccc1O2 | -31 | -25 | · | 48* | -8 | -2 | -81 | -5
Cc1cc(C)cc(N(CC(=O)NC2CCC(C)CC2)S(=O)(=O)c2ccc(C)c(C)c2)c1 (stereo not given) | 3 | 0 | · | · | 1 | -1 | · | ·
O=C(c1ccc(SCc2ccco2)c([N+](=O)[O-])c1)N1CCOCC1 | -9 | 3 | i | 34* | 10 | 1 | -36 | -6
CC(C)c1ccc(S(=O)(=O)Nc2ccc(O)c(Sc3ncn[nH]3)c2)cc1 | -7 | -1 | i | 58* | 4 | 1 | 31* | -1
COc1ccc(S(=O)(=O)Nc2ccc(O)c(Sc3ncn[nH]3)c2)cc1 | 0 | 0 | i | 54* | 3 | 4 | 40* | 2
COC(=O)C1=C(C(=O)c2ccccc2)C(c2cccs2)n2nnnc2N1 (stereo not given) | -9 | -8 | i | 55* | 0 | -3 | -29 | -3
